Results filed as inconclusive are left out. A number with no mark means an inactive call. The source made the active and inactive calls. The call rests on the fitted dose curve; in most records, active means well fitted cell-killing curve with a large enough effect in the repeat runs; inconclusive means weak or mixed curves, or effect the other way; inactive means flat fitted curve, though single readings scatter.
Assay: qHTS RealTime-Glo MT Cell Viability Assay in HepG2 cells - 40 hour (AID 1224870); further: nearly all actives have a fitted effect of over 50% in size
Conditions: RealTime-Glo luminescence; series mostly up to 76.8 µM; activity change, negative = cytotoxic: at the top concentration
Text: National Center for Advancing Translational Sciences [NCATS]
NIH Chemical Genomics Center [NCGC]
U.S. Environmental Protection Agency [EPA]
National Institutes of Environmental Health Sciences [NIEHS]
National Toxicology Program [NTP]
U.S. Food and Drug Administration [FDA]
Measure of cell viability is critical in the cell-base assay. Analysis of cell viability is necessary for the characterization of cell responses to cytotoxic drugs and environmental stress. A RealTime-Glo MT Cell Viability Assay to monitor cell viability in real time of continues cell culture during 40 hours of compound treatment was used to screen Tox21 10K library compounds in HepG2 cells. The RealTime-Glo MT Cell Viability Assay is a nonlytic, homogeneous, bioluminescent method to measure cell viability in real time using a simple, plate-based method. The assay involves adding NanoLuc luciferase and a cell-permeant prosubstrate to cells in culture. Viable cells reduce the proprietary prosubstrate to generate a substrate for NanoLuc luciferase. This substrate diffuses from cells into the surrounding culture medium, where it is rapidly used by the NanoLuc Enzyme to produce a luminescent signal. The signal correlates with the number of viable cells, making the assay well suited for cytotoxicity studies.
Tox21 Assay Protocol Summary:
The mixture of HepG2 cell suspension and reagents were dispensed at 600cells/6 ul/well in 1536-well tissue culture treated black solid bottom plates using a Multidrop dispenser. After the assay plates were incubated at a 37 C/5% CO2 incubator for 5 hours, 23 nL of compounds dissolved in DMSO, positive and negative controls was transferred to the assay plate by a pintool work station. The plates were incubated at 37 C for 40 hours. The luminescence intensity were measured at 0h, 8h, 16h, 24h, 32h and 40h time points using ViewLux plate reader during compound treatment.
On the % scale 0 is the no-effect control and ±100 the full control effect; potency means the concentration at half of the fitted maximal effect.

SMILES | activity change, negative = cytotoxic | Potency
CCC1(C)C(=O)N(Cl)C(=O)N1Cl (stereo not given) | -11.6% | –
Nc1ccc2c(S(=O)(=O)O)cccc2c1S(=O)(=O)O | 3.23% [at 35.3 µM] | –
CC(C)C(=O)C(C)C | -2.15% | –
COc1cc(OC)nc(NC(=O)NS(=O)(=O)Nc2ccccc2C(=O)N(C)C)n1 | -4.34% | –
c1ccc2cc3c4ccccc4c4ccccc4c3cc2c1 | 0.468% | –
O=c1cc[nH]cc1 | 5.05% | –
CCn1c2ccccc2c2ccccc21 | 1.85% | –
Cn1ccnc1 | -1.08% | –
O=S(=O)(c1ccc(OCc2ccccc2)cc1)c1ccccc1O | -4.05% | –
CCNc1nc(NC(C)(C)C)nc(OC)n1 | -0.523% | –
CCOc1nc(F)cc2nc(S(=O)(=O)Nc3c(Cl)cccc3C(=O)OC)nn12 | -3.86% | –
C=CC(=O)OCC(Br)CBr (stereo not given) | -3.99% | –
CCc1cccc(CC)c1 | -2.65% | –
C=Cc1ccc(O)c(OC)c1 | -2.23% | –
CN1CC[C@H](c2c(O)cc(O)c3c(=O)cc(-c4ccccc4Cl)oc23)[C@H](O)C1 | -26.9% [at 35.3 µM] | –
NCc1ccco1 | -6.33% | –
Cc1cccc(C)c1C | 4.6% | –
Nc1cc([N+](=O)[O-])cc(Cl)c1O | -2.51% | –
Nc1ccc(Oc2cccc(Oc3ccc(N)cc3)c2)cc1 | -0.937% | –
Oc1cccc2c(O)cccc12 | 8.59% | –

SMILES | activity change, negative = cytotoxic | Potency
C=CC(C)(C)O | 3.17% | –
CN(C)CCOc1ccc(/C(=C(/CCCl)c2ccccc2)c2ccccc2)cc1 | – | 40.9 µM (active)
O=c1[nH]cccc1O | 8.5% | –
CCC(O)CO (stereo not given) | -0.291% | –
CC(C)=NNC(N)=S | -0.281% | –
[Cl][Sc]([Cl])[Cl] | 0.642% | –
C=C[Si](C)(C)Cl | 24.3% [at 6.97 µM] | –
CC(C)(c1ccc(Oc2ccc(N)cc2)cc1)c1ccc(Oc2ccc(N)cc2)cc1 | 4.13% | –
c1ccc(C[P+](c2ccccc2)(c2ccccc2)c2ccccc2)cc1 | -4.97% | –
O=[N+]([O-])c1ccc(O)c2ncccc12 | -26.9% [at 35.3 µM] | –
CCc1c(C)cc(N)c(CC)c1N | 7.32% | –
Cc1ccc(C2OC[C@@H]3OC(c4ccc(C)cc4)O[C@H]([C@H](O)CO)[C@@H]3O2)cc1 (stereo not given in full) | -1.69% | –
CCOC=C(C(=O)OCC)C(=O)OCC | -13.1% | –
CCCCCCCC/C=C\CCCCCCCC(=O)N(CCO)CCO | -7.58% | –
CCCCCCCCCCCCCCCCC(C(=O)O)C(O)(CC(=O)O)C(=O)O (stereo not given) | -4.59% [at 35.3 µM] | –
Cc1ccc2n[nH]nc2c1 | -1.31% | –
CC(c1cc(C(C)(C)C)cc(C(C)(C)C)c1O)c1cc(C(C)(C)C)cc(C(C)(C)C)c1O | -1.85% | –
CCOC(=O)[C@H](O)[C@@H](O)C(=O)OCC | 12.8% | –
C=C(C)CCO | 26.3% | –
NC(=O)C1CO1 (stereo not given) | 7.01% | –

Reference: PubChem BioAssay (Tox21)
